{
  "source": "paper PMC4336329",
  "about": "(PLoS ONE, 2015)",
  "note": "Screen size: about 310,000 compounds; about 14,000 (4.5%) showed an effect of 50% or more. The effect is printed as a negative number. The sample holds strong results, similar compounds and a random draw of the others, so the mix is not that of the screen.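 Further: peak tail current of the secondary pulse compared with the same well before compound.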",
  "data": [
    {"biological_target": "human ether-à-go-go-related gene (hERG) potassium channel (human, UniProt Q12809)", "sequence (Q12809 whole entry, looked up)": "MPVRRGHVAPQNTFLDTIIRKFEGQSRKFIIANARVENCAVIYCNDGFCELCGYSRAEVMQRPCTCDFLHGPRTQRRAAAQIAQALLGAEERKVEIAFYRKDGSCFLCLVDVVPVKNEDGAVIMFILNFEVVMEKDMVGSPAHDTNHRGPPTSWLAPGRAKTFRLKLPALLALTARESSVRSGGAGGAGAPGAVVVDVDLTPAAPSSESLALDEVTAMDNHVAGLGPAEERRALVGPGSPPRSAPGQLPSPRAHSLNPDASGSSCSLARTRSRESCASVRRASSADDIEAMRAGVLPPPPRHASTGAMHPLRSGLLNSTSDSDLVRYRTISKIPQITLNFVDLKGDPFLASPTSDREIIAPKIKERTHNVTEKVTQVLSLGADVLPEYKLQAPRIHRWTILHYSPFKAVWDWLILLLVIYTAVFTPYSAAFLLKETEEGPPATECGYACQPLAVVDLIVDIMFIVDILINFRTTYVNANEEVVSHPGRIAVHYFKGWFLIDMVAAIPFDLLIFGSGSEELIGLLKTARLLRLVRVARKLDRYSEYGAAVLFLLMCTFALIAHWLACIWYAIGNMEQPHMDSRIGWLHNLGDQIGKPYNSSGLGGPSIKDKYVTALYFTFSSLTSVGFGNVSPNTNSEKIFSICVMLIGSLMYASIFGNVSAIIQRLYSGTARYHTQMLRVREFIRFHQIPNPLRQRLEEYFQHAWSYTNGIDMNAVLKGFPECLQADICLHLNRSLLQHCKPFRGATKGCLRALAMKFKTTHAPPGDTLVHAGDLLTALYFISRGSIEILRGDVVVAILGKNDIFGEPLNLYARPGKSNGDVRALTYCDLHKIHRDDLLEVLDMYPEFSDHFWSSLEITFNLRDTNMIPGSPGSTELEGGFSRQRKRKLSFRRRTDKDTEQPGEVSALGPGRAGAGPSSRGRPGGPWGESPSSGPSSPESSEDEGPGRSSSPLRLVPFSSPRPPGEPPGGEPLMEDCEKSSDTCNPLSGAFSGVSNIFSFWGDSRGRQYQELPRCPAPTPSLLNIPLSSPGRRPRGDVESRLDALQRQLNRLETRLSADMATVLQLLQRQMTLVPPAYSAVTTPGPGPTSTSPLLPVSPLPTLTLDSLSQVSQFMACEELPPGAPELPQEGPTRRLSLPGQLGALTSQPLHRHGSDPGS", "test": "primary screen, population patch clamp on CHO cells stably expressing hERG; higher = less effect of the substance", "units": {"hERG current change (%, negative = inhibition) at 10uM": "%"}, "values": [
      {"smiles": "Cc1ccc(-n2c(C)c(C)c3c(NCCO)ncnc32)cc1", "hERG current change (%, negative = inhibition) at 10uM": 6.27},
      {"smiles": "CN1[C@@H]2CC[C@H]1CC(OC1c3ccccc3CCc3ccccc31)C2.O=C(O)CC(O)(CC(=O)O)C(=O)O", "note": "(some centres unmarked)", "hERG current change (%, negative = inhibition) at 10uM": -42.6},
      {"smiles": "CC(Oc1ccc(Br)cc1Br)C(=O)NC1CCCC1", "note": "(centres unmarked)", "hERG current change (%, negative = inhibition) at 10uM": 16.2},
      {"smiles": "CCOC(=O)c1c(CSc2ccccc2)n(C)c2ccc(O)c(CN3CCOCC3)c12", "hERG current change (%, negative = inhibition) at 10uM": -46.3},
      {"smiles": "CCc1ccc(OCCOCCN2CCN(C)CC2)cc1.O=C(O)C(=O)O", "hERG current change (%, negative = inhibition) at 10uM": 4.8},
      {"smiles": "CCCN1CCN(CC(O)COC(c2ccc(OC)cc2)c2ccc(OC)cc2)CC1.O=C(O)C(=O)O", "note": "(centres unmarked)", "hERG current change (%, negative = inhibition) at 10uM": -30.2},
      {"smiles": "O=C(NCCN1CCOCC1)c1cccc(NS(=O)(=O)c2ccc(Br)cc2)c1", "hERG current change (%, negative = inhibition) at 10uM": -34.3},
      {"smiles": "COc1cccc(-c2ccc3nnc(SCC(=O)N4CCCC4)n3n2)c1", "hERG current change (%, negative = inhibition) at 10uM": -17.1},
      {"smiles": "O=[N+]([O-])c1ccccc1-c1cc(-c2ccccc2)cc(-c2ccccc2)[n+]1Cc1ccccc1Cl.[O-][Cl+3]([O-])([O-])[O-]", "hERG current change (%, negative = inhibition) at 10uM": -78.7},
      {"smiles": "CCc1ccc2c(CN(C)Cc3ccc(OC(F)F)c(OC)c3)cc(=O)oc2c1", "hERG current change (%, negative = inhibition) at 10uM": -72.5},
      {"smiles": "O=C(c1ccc2ccccc2c1)N1CCN(c2ccc(C(F)(F)F)cn2)CC1", "hERG current change (%, negative = inhibition) at 10uM": -2},
      {"smiles": "CCOC(=O)c1cc(-c2cccnc2)nn1-c1ccccc1", "hERG current change (%, negative = inhibition) at 10uM": 9.52},
      {"smiles": "O=C(Nc1ccccc1)/C(=C/c1cccnc1)NC(=O)c1ccccc1", "hERG current change (%, negative = inhibition) at 10uM": 2.08},
      {"smiles": "Cc1c(C(=O)Oc2cccc3cccnc23)oc2ccccc12", "hERG current change (%, negative = inhibition) at 10uM": -4.01},
      {"smiles": "CCOC(=O)c1cc(-c2ccc([N+](=O)[O-])cc2)nc2c1c(=O)[nH]c(=O)n2Cc1ccccc1", "hERG current change (%, negative = inhibition) at 10uM": 11.9},
      {"smiles": "CCN(CC)c1ccc(N=Cc2c(O)n(-c3ccc(Cl)cc3)c(=O)[nH]c2=O)cc1", "hERG current change (%, negative = inhibition) at 10uM": 14.5},
      {"smiles": "Cc1ccccc1-n1nnnc1SCC(=O)NCC1(N2CCOCC2)CCCCC1", "hERG current change (%, negative = inhibition) at 10uM": -24.9},
      {"smiles": "Cc1ccc(S(=O)(=O)Nc2cccc3cccnc23)cc1", "hERG current change (%, negative = inhibition) at 10uM": -12.1},
      {"smiles": "CSc1ccc(C2NC(=O)c3c(sc4c3CCN(C)C4)N2)cc1", "note": "(centres unmarked)", "hERG current change (%, negative = inhibition) at 10uM": -60.6},
      {"smiles": "COc1ccccc1-n1nnnc1SCC(=O)NCC1(N2CCOCC2)CCCCC1", "hERG current change (%, negative = inhibition) at 10uM": -39.8},
      {"smiles": "CN(C)CCCn1c(N)c(S(=O)(=O)c2ccccc2)c2nc3ccccc3nc21", "hERG current change (%, negative = inhibition) at 10uM": -51.1},
      {"smiles": "Cc1ccc2cc3cc(C(=O)NCCCN4CCCCCC4)oc3nc2c1", "hERG current change (%, negative = inhibition) at 10uM": -50.6},
      {"smiles": "CSC1=C(C#N)C(c2ccccc2Cl)C2=C(N1)c1ccccc1C2=O", "note": "(centres unmarked)", "hERG current change (%, negative = inhibition) at 10uM": 6.44},
      {"smiles": "O=C(Nc1ccc(Cl)cc1)C(Cl)C(=O)c1ccccc1", "note": "(centres unmarked)", "hERG current change (%, negative = inhibition) at 10uM": -3.81},
      {"smiles": "O=C(CSc1nnc(-c2cccnc2)n1-c1ccc(F)cc1)NCc1ccc2c(c1)OCO2", "hERG current change (%, negative = inhibition) at 10uM": -72.5},
      {"smiles": "CCOc1ccc2[nH]c(=O)c(CN(CC3CCCN3CC)C(=O)NCc3ccccc3)cc2c1", "note": "(centres unmarked)", "hERG current change (%, negative = inhibition) at 10uM": -63.2},
      {"smiles": "CCOc1ccc(CCNC(=O)CN2C(=O)COc3ccc(S(=O)(=O)N4CCOCC4)cc32)cc1", "hERG current change (%, negative = inhibition) at 10uM": -6.84},
      {"smiles": "Cc1nc(N=C(N)N)nc2c(C)cccc12", "hERG current change (%, negative = inhibition) at 10uM": 25.2},
      {"smiles": "FC(F)(F)c1cccc(Cc2noc(CN3CCC(N4CCCCC4)CC3)n2)c1", "hERG current change (%, negative = inhibition) at 10uM": -74.7},
      {"smiles": "CN(C)S(=O)(=O)c1ccc(C(=O)OCC(=O)NCc2ccco2)cc1", "hERG current change (%, negative = inhibition) at 10uM": 11.6},
      {"smiles": "CCOC(=O)C1CCN(C(=O)CN(c2ccc3c(c2)OCCO3)S(C)(=O)=O)CC1", "hERG current change (%, negative = inhibition) at 10uM": -4.03},
      {"smiles": "CC12CCC(C(=O)NCc3ccco3)(OC1=O)C2(C)C", "note": "(centres unmarked)", "hERG current change (%, negative = inhibition) at 10uM": 2.02},
      {"smiles": "COc1cccc(C2C(C(=O)c3cc4ccccc4o3)=C(O)C(=O)N2c2cc(C)on2)c1", "note": "(centres unmarked)", "hERG current change (%, negative = inhibition) at 10uM": 7.91},
      {"smiles": "CCOC(=O)c1nc(Nc2ccc(C(=O)OC)cc2)c2ccccc2n1", "hERG current change (%, negative = inhibition) at 10uM": 0.323},
      {"smiles": "CN(CC(=O)NC1CCN(Cc2ccccc2)CC1)S(=O)(=O)c1ccc(Br)s1", "hERG current change (%, negative = inhibition) at 10uM": -18},
      {"smiles": "Cc1cc(C[n+]2cc(Cl)ccc2N)c2ncccc2c1.[Br-]", "hERG current change (%, negative = inhibition) at 10uM": -48.1},
      {"smiles": "CC(=O)c1ccc(N2CCN(CC(O)c3ccccc3)CC2)cc1", "note": "(centres unmarked)", "hERG current change (%, negative = inhibition) at 10uM": -11.6},
      {"smiles": "Cc1cccc(C(=O)NNC(=O)c2ccc(O)cc2)c1", "hERG current change (%, negative = inhibition) at 10uM": -2.31},
      {"smiles": "O=S(=O)(Oc1ccccc1C(=S)N1CCOCC1)c1ccc(Cl)cc1", "hERG current change (%, negative = inhibition) at 10uM": 3.56},
      {"smiles": "N#Cc1ccccc1S(=O)(=O)N1CCN(C(=O)c2cn(-c3ccccc3)nc2-c2cccnc2)CC1", "hERG current change (%, negative = inhibition) at 10uM": -48},
      {"smiles": "Cn1c(CN2CCCCC2)nc2cc(NC(=O)c3cccs3)ccc21", "hERG current change (%, negative = inhibition) at 10uM": -31.2},
      {"smiles": "COc1ccc(N2CCN(CC(=O)Nc3cc(C)on3)CC2)cc1.O=C(O)C(=O)O", "hERG current change (%, negative = inhibition) at 10uM": 0.616},
      {"smiles": "Cc1ccc(-c2ccc(=O)n(CCC(=O)NCc3ccccn3)n2)cc1", "hERG current change (%, negative = inhibition) at 10uM": -61},
      {"smiles": "Nc1scc[n+]1Cc1cccc2cccnc12.[Br-]", "hERG current change (%, negative = inhibition) at 10uM": -12.3}
    ]}
  ]
}
